Assay outcomes: PubChem, National Center for Advancing Translational Sciences (NCATS)
Sampled rows, rich in hits. Any-hit rate of the full collection: about 17%.
ClpP mod: qHTS Assay for Activators of ClpP; purified B. subtilis ClpP, FRET peptide cleavage, 20 min; ATP-dependent Clp protease proteolytic subunit (Bacillus subtilis (strain 168)), P80244; 1.9% of 340,000 active; Potency, µM (top dose mostly 57.5 µM), inactives show at the highest dose activity change, negative = active; active means well fitted falling curve with a large enough effect; inconclusive means small, poorly fitted or top-dose-only effect; inactive means no such curve, though single readings can be large or run the other way; further: the source files actives as falling curves though it sought activators and does not explain the sign; nearly all actives have a fitted effect of over 65% in size
Target sequence (P80244 whole entry, looked up): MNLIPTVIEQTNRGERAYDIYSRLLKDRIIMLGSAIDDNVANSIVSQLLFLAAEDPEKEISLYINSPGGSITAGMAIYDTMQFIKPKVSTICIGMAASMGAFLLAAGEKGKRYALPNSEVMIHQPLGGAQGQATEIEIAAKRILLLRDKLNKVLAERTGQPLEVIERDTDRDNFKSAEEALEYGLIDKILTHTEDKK
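FRET quenching reversal measured ClpP activation: 10 microg/mL B. subtilis ClpP at pH 8 with the FRET-FV decapeptide, read at 430 nm after 320 nm excitation. The 20-min minus 0-min signal was scaled between DMSO/no-enzyme wells and ADEP (5.8 microM final).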
TDP1 cell noCPT: qHTS for Inhibitors of human tyrosyl-DNA phosphodiesterase 1 (TDP1): qHTS in cells in absence of CPT; DT40 Tdp1-/- hTDP1 cells, no CPT, ATP luminescence, 48 h; Potency, µM (top dose mostly 46.2 µM), for inactives: top-dose activity change, negative = growth inhibition, hits mostly inhibitors; 15% of 420,000 active; further: on the % scale 0 is the no-effect control and ±100 the full control effect; nearly all actives have a fitted effect of over 55% in size
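Growth of hTDP1-complemented DT40 Tdp1-knockout cells is measured by ATP luminescence after at least 48 hr compound exposure at 37 °C, with DMSO substituting for the 20 nM CPT used in the parallel screen.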
TDP1 inh: inhibitors of human tyrosyl-DNA phosphodiesterase TDP1; Q9NUW8; recombinant TDP1, AlphaScreen DNA substrate cleavage; Potency, µM (top dose mostly 130 µM), without a hit: at the highest dose activity change, negative = inhibition, actives largely listed as inhibitors; 0.28% of 350,000 active; AID 485290; further: on the % scale 0 is the no-effect control and ±100 the full control effect; nearly all actives have a fitted effect of over 40% in size
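Recombinant E. coli-expressed Tdp1 (1 nM) preincubated with compound 15 min at RT, then 5'-biotin/3'-phosphotyrosine-FITC DNA substrate (15 nM) added for 5 min. AlphaScreen beads (10 ug/ml) added, 10 min RT; tyrosine-FITC cleavage read as signal loss.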
TDP1 cell CPT: DT40-hTDP1 cell growth loss with CPT; chicken DT40 Tdp1-/-;hTDP1 cells + 20 nM CPT, ATP luminescence, 48 h; Potency, µM (titrated, usually from 46.2 µM), inactives show top-dose activity change, negative = growth inhibition, actives largely listed as inhibitors; 12% of 420,000 active; AID 686979; further: on the % scale 0 is the no-effect control and ±100 the full control effect; nearly all actives have a fitted effect of over 55% in size
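Chicken DT40 Tdp1-/- cells stably complemented with human TDP1 were seeded at 400 cells/well in medium containing 20 nM camptothecin, exposed to pin-transferred compounds, and grown at 37 °C for at least 48 hr. Viability was read as ATP luminescence.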
* marks the source's active call; other numbers are inactive results; ? = inconclusive; / = no result given; ! = a repeat was not active; [ ] = remark or other dose. Unless noted, the call rests on the fitted dose curve; in most records, active means well fitted curve in the direction sought with a large enough effect; inconclusive means small, poorly fitted or top-dose-only effect, or another doubt; inactive means no such curve, though single readings can be large; an effect the other way counts as inactive or inconclusive. Potency means the concentration at half of the fitted maximal effect.

SMILES | ClpP mod | TDP1 cell noCPT | TDP1 inh | TDP1 cell CPT
CC(=O)NCCc1c[nH]c2ccc(O)cc12 | -21% | -18% | 9%[56.1 µM] | 18µM*!
O=C(CCN1C(=O)c2ccccc2Sc2ncccc21)Nc1ccc(F)cc1 | -3% | ? | 0% | 16µM*
Cc1ccc(-c2csc(N(CCO)CCCn3c(C(F)(F)F)nc4ccccc43)n2)cc1 | 0% | ? | / | 21µM*
COC(=O)[C@@]12CCCCN1[C@H](c1ccc(-c3cccc(Cl)c3)c(OC)c1)[C@H]1C(=O)N(C)C(=O)[C@H]12 | -15% | ? | 1% | 18µM*
COc1ccc(NC(=O)CCc2nc(-c3ccc(C)cc3)no2)cc1Cl | -1% | 16µM* | -4% | 16µM*
COc1ccc(COC(=O)c2cccc(S(=O)(=O)N3CCN(C(C)=O)CC3)c2)cc1F | -30% | ? | / | ?
Cc1cc(Cl)nc(-n2nc(C)cc2C)n1 | 1% | -16% | 7% | 6%
Cc1cc2c(cc1S(=O)(=O)NCc1ccccc1Cl)OCC(=O)N2 | -1% | -18% | 0% | ?
CC1CCN(C(=O)COC(=O)CNC(=O)c2ccccc2F)CC1 | 0% | 0% | 4% | -1%
CC1OC(C(C)(C)C)Cc2[nH][nH]c(=O)c21 (stereo not drawn) | 1% | -14% | / | -14%
CCOC(=O)c1c(C)n(-c2ccccc2)c2ccc(OC(=O)c3ccccc3Cl)cc12 | -3% | 16µM* | 4%[12.3 µM] | ?
C=CCN1C(=O)C2(NC(=O)c3ccccc3N2)c2ccccc21 (stereo not drawn) | / | ? | 5% | 18µM*
COc1ccc(Cc2nc3ccc(C(=O)NCc4cc(Br)ccc4OC)cc3o2)cc1 | -2% | -25% | 1% | ?
COc1ccc(OC)c(-c2cc(Cl)c3c(c2)CC(CNC(=O)C(C)N2CCOCC2)O3)c1 (stereo not drawn) | / | ? | / | -1%[9.04 µM]
CCCOc1ccc2cc(-c3ccccn3)c(=O)oc2c1 | / | 16µM* | 1% | ?
Cc1ccc2c(c1)-c1cc(C)ccc1C2=O | / | -3% | / | 15%
CC(=O)c1ccc(N=C2NC(=O)C(CO)(CO)S2)cc1 | -1% | 22% | / | 2%
Cc1cc(C(=O)NC2CCCc3c2cnn3-c2ccc(C(C)(C)C)cc2)n[nH]1 (stereo not drawn) | 0% | 12µM* | 2% | 21µM*
COc1ccccc1NC(=O)CCCN1C(=O)C(c2ccccc2)Oc2cccnc21 (stereo not drawn) | 0% | ? | 4% | 16µM*
O=C(Nc1nc(-c2ccc(Cl)s2)cs1)c1ccco1 | / | ? | 6% | ?
CCCNC(=O)C1CCC(Cn2c(=O)c3sccc3n(CC(=O)N3CCCC(C)C3)c2=O)CC1 (stereo not drawn) | -1% | -7% | 8% | -21%
O=C1CCNc2cc3ccccc3cc21 | 28µM* | ? | -7% | ?
CCOC(=O)[C@@H]1[C@H]2COc3ccccc3[C@@H]2N2C(=O)N(c3ccc(C(F)(F)F)cc3)C(=O)[C@@]12C | -2% | 23µM* | 1% | 13µM*
Cc1cc(C)cc(Oc2nc3ccccn3c(=O)c2/C=C(\C#N)C(=O)NC2CCS(=O)(=O)C2)c1 (stereo not drawn) | / | 9.2µM* | / | ?
CCC(=O)N1CCc2cc(S(=O)(=O)NCCC(=O)N3CCN(c4cccc(C)c4)C(C)C3)ccc21 (stereo not drawn) | 2% | 9.2µM* | 1% | 21µM*
O=C(Nc1cccc(Cl)c1)c1nc[nH]c1C(=O)NCCCNC(=O)c1[nH]cnc1C(=O)Nc1cccc(Cl)c1 | -1% | ? | -3% | -29%
O=C1NC(=S)N/C1=C\c1ccc(N2CCOCC2)cc1 | 0% | ? | 7% | 16µM*
Cc1c(Cl)cccc1-c1ccc(CNCc2ccccn2)o1 | 0% | ? | / | ?
Cc1ccc(S(=O)(=O)c2nc(-c3ccccc3)oc2N2CCC(C(N)=O)CC2)cc1 | 0% | -4% | 6% | -11%
O=C(Nc1ccc(F)cc1)c1cc(S(=O)(=O)Nc2ccc(F)cc2)cs1 | -2% | 29µM* | -3% | ?
